Measured values from the supplement of paper PMC8728848.
This excerpt belongs to a sample that is enriched for the strongest signals.

How the values were obtained:
Experiment in all cases: glycan array binding signal (z-score within array); higher = stronger binding
Conditions in all cases: glycan notation: IUPAC condensed, linker removed; mutation: R74S
[1] = target: Gal(b1-4)GlcNAc(b1-3)Gal(b1-4)GlcNAc(b1-3)Gal(b1-4)GlcNAc(b1-3)Gal(b1-4)GlcNAc(b1-2)Man(a1-3)[Gal(b1-4)GlcNAc(b1-3)Gal(b1-4)GlcNAc(b1-3)Gal(b1-4)GlcNAc(b1-3)Gal(b1-4)GlcNAc(b1-2)Man(a1-6)]Man(b1-4)GlcNAc(b1-4)[Fuc(a1-6)]GlcNAc
Outline: (§1)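 From the Consortium for Functional Glycomics database, 3228 arrays were curated, keeping only those whose protein sequence was available. Binding is given as a within-array Z-score averaged across arrays sharing a protein sequence and across linkers. Negative Z-scores can be read as non-binding.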

[2] = target: Gal(b1-4)GlcNAc(b1-3)Gal(b1-4)GlcNAc(b1-3)Gal(b1-4)GlcNAc(b1-3)Gal(b1-4)GlcNAc(b1-2)[Gal(b1-4)GlcNAc(b1-3)Gal(b1-4)GlcNAc(b1-3)Gal(b1-4)GlcNAc(b1-3)Gal(b1-4)GlcNAc(b1-6)]Man(a1-6)[Gal(b1-4)GlcNAc(b1-3)Gal(b1-4)GlcNAc(b1-3)Gal(b1-4)GlcNAc(b1-3)Gal(b1-4)GlcNAc(b1-2)Man(a1-3)]Man(b1-4)GlcNAc(b1-4)[Fuc(a1-6)]GlcNAc
Outline: as §1

[3] = target: Gal(b1-4)GlcNAc(b1-3)Gal(b1-4)GlcNAc(b1-3)Gal(b1-4)GlcNAc(b1-3)Gal(b1-4)GlcNAc(b1-3)Gal(b1-4)GlcNAc(b1-2)Man(a1-3)[Gal(b1-4)GlcNAc(b1-3)Gal(b1-4)GlcNAc(b1-3)Gal(b1-4)GlcNAc(b1-3)Gal(b1-4)GlcNAc(b1-3)Gal(b1-4)GlcNAc(b1-2)Man(a1-6)]Man(b1-4)GlcNAc(b1-4)GlcNAc
Outline: as §1

[4] = target: Gal(b1-4)GlcNAc(b1-3)Gal(b1-4)GlcNAc(b1-3)Gal(b1-4)GlcNAc(b1-3)Gal(b1-4)GlcNAc(b1-3)Gal(b1-4)GlcNAc(b1-2)Man(a1-3)[Gal(b1-4)GlcNAc(b1-3)Gal(b1-4)GlcNAc(b1-3)Gal(b1-4)GlcNAc(b1-3)Gal(b1-4)GlcNAc(b1-3)Gal(b1-4)GlcNAc(b1-2)Man(a1-6)]Man(b1-4)GlcNAc(b1-4)[Fuc(a1-6)]GlcNAc
Outline: as §1

[5] = target: Gal(b1-4)GlcNAc(b1-3)Gal(b1-4)GlcNAc(b1-3)Gal(b1-4)GlcNAc(b1-3)Gal(b1-4)GlcNAc(b1-3)Gal(b1-4)GlcNAc(b1-2)[Gal(b1-4)GlcNAc(b1-3)Gal(b1-4)GlcNAc(b1-3)Gal(b1-4)GlcNAc(b1-3)Gal(b1-4)GlcNAc(b1-3)Gal(b1-4)GlcNAc(b1-6)]Man(a1-6)[Gal(b1-4)GlcNAc(b1-3)Gal(b1-4)GlcNAc(b1-3)Gal(b1-4)GlcNAc(b1-3)Gal(b1-4)GlcNAc(b1-3)Gal(b1-4)GlcNAc(b1-2)Man(a1-3)]Man(b1-4)GlcNAc(b1-4)[Fuc(a1-6)]GlcNAc
Outline: as §1

[6] = target: GalNAc(b1-3)Gal(a1-4)Gal(b1-4)GlcNAc(b1-3)Gal(b1-4)Glc
Outline: as §1

[7] = target: GalNAc(b1-3)Gal(a1-6)Gal(b1-4)Glc
Outline: as §1

[8] = target: GalNAc(b1-4)GlcNAc(b1-3)GalNAc(b1-4)GlcNAc
Outline: as §1

[9] = target: GlcNAc(b1-3)Fuc
Outline: as §1

[10] = target: GlcNAc(b1-3)Gal(b1-4)GlcNAc(b1-3)Gal(b1-4)GlcNAc(b1-3)Gal(b1-4)GlcNAc(b1-2)Man(a1-3)[GlcNAc(b1-3)Gal(b1-4)GlcNAc(b1-3)Gal(b1-4)GlcNAc(b1-3)Gal(b1-4)GlcNAc(b1-2)Man(a1-6)]Man(b1-4)GlcNAc(b1-4)[Fuc(a1-6)]GlcNAc
Outline: as §1

[11] = target: GlcNAc(b1-3)Gal(b1-4)GlcNAc(b1-3)Gal(b1-4)GlcNAc(b1-3)Gal(b1-4)GlcNAc(b1-3)Gal(b1-4)GlcNAc(b1-2)Man(a1-3)[GlcNAc(b1-3)Gal(b1-4)GlcNAc(b1-3)Gal(b1-4)GlcNAc(b1-3)Gal(b1-4)GlcNAc(b1-3)Gal(b1-4)GlcNAc(b1-2)Man(a1-6)]Man(b1-4)GlcNAc(b1-4)[Fuc(a1-6)]GlcNAc
Outline: as §1

[12] = target: GlcNAc(b1-3)[GlcNAc(b1-6)]Gal(b1-4)GlcNAc
Outline: as §1

[13] = target: GlcNAc(b1-4)GlcNAc
Outline: as §1

[14] = target: GlcNAc(b1-4)GlcNAc(b1-4)GlcNAc(b1-4)GlcNAc(b1-4)GlcNAc
Outline: as §1

[15] = target: Man(a1-2)Man(a1-6)[Man(a1-3)]Man(a1-6)[Man(a1-2)Man(a1-2)Man(a1-3)]Man
Outline: as §1

[16] = target: Neu5Ac(a2-3)Gal(b1-3)GalNAc(b1-4)[Neu5Ac(a2-3)]Gal(b1-4)Glc
Outline: as §1

[17] = target: Neu5Ac(a2-3)Gal(b1-3)GlcNAc(b1-3)GalNAc
Outline: as §1

[18] = target: Neu5Ac(a2-3)Gal(b1-3)[GlcNAc(b1-6)]GalNAc
Outline: as §1

[19] = target: Neu5Ac(a2-3)Gal(b1-4)GlcNAc
Outline: as §1

[20] = target: Neu5Ac(a2-3)Gal(b1-4)GlcNAc(b1-2)Man
Outline: as §1

[21] = target: Neu5Ac(a2-3)Gal(b1-4)GlcNAc(b1-2)Man(a1-3)[GlcNAc(b1-4)][Neu5Ac(a2-3)Gal(b1-4)GlcNAc(b1-2)Man(a1-6)]Man(b1-4)GlcNAc(b1-4)GlcNAc
Outline: as §1

[22] = target: Neu5Ac(a2-6)Gal(b1-4)GlcNAc(b1-2)Man(a1-3)[Man(a1-6)]Man(b1-4)GlcNAc(b1-4)GlcNAc
Outline: as §1

[23] = target: Neu5Ac(a2-6)Gal(b1-4)GlcNAc(b1-2)[Neu5Ac(a2-6)Gal(b1-4)GlcNAc(b1-4)]Man(a1-3)[GlcNAc(b1-4)][Neu5Ac(a2-6)Gal(b1-4)GlcNAc(b1-2)[Neu5Ac(a2-6)Gal(b1-4)GlcNAc(b1-6)]Man(a1-6)]Man(b1-4)GlcNAc(b1-4)GlcNAc
Outline: as §1

[24] = target: Neu5Gc(a2-3)Gal(b1-4)GlcNAc(b1-3)Gal(b1-4)GlcNAc(b1-2)Man(a1-3)[Neu5Gc(a2-3)Gal(b1-4)GlcNAc(b1-3)Gal(b1-4)GlcNAc(b1-2)Man(a1-6)]Man(b1-4)GlcNAc(b1-4)GlcNAc
Outline: as §1

[25] = target: Neu5Gc(a2-3)Gal(b1-4)[Fuc(a1-3)]GlcNAc
Outline: as §1

B1: Gal 7 (Homo sapiens) (protein)
chain: MSNVPHKSSLPEGIRPGTVLRIRGLVPPNASRFHVNLLCGEEGGSDAALHFNPRLDTSEVVFNSKEGGSWGREESGPGVPFGRGQPFEVLIIASDDGFKAVVGDAQYHHFRHRLPLARVRLVEVGGDVQLDSVRIF
- glycan array binding signal (z-score) [1]: 4.17
- glycan array binding signal (z-score) [2]: 4.03
- glycan array binding signal (z-score) [3]: 7.44
- glycan array binding signal (z-score) [4]: 4.13
- glycan array binding signal (z-score) [5]: 4.35
- glycan array binding signal (z-score) [6]: -0.451
- glycan array binding signal (z-score) [7]: -0.396
- glycan array binding signal (z-score) [8]: 0.573
- glycan array binding signal (z-score) [9]: 0.85
- glycan array binding signal (z-score) [10]: 4.14
- glycan array binding signal (z-score) [11]: 2.87
- glycan array binding signal (z-score) [12]: -0.632
- glycan array binding signal (z-score) [13]: -0.382
- glycan array binding signal (z-score) [14]: -0.329
- glycan array binding signal (z-score) [15]: -0.26
- glycan array binding signal (z-score) [16]: -0.265
- glycan array binding signal (z-score) [17]: -0.585
- glycan array binding signal (z-score) [18]: -0.436
- glycan array binding signal (z-score) [19]: -0.58
- glycan array binding signal (z-score) [20]: 0.603
- glycan array binding signal (z-score) [21]: -0.325
- glycan array binding signal (z-score) [22]: -0.264
- glycan array binding signal (z-score) [23]: -0.265
- glycan array binding signal (z-score) [24]: 1.39
- glycan array binding signal (z-score) [25]: -0.084
